An excerpt weighted towards active compounds, which were near 3.9% of everything screened.
D1 ag: Allosteric Agonists of the Human D1 Dopamine Receptor: qHTS; HEK293 T-REx D1 cells, calcium flux, agonist mode; 1% of 360,000 active; activation, % at 2 µM; D(1A) dopamine receptor (Homo sapiens), P21728; in the data active = activation above about 30%; note: 0% is about no effect
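Tetracycline-induced HEK293 TREx D1 cells, force-coupled to calcium signalling, were dye-loaded with a no-wash calcium kit. Compound was pin-added after a 10 s baseline. Fluorescence was read kinetically at 1 cycle/s for 180 s, with calcium rises flagged as agonism.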
USP2a inh: qHTS Assay for Inhibitors of Ubiquitin-specific Protease USP2a Using CHOP2 as the Reporter; AID 463254, 2010; USP2 core, Ub-CHOP2 coupled fluorogenic reporter, 485/531; 0.01% of 330,000 active; Potency, µM (top dose mostly 38.3 µM), for the others: at the top dose activity change, negative = inhibition, actives largely listed as inhibitors; Ubiquitin carboxyl-terminal hydrolase 2 (Homo sapiens), O75604;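 note: potency is the fitted concentration of half-maximal effect; plate controls were DMSO wells for no effect and full inhibition by NEM control for full effect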
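Deubiquitinase activity read as fluorescence (485/531 nm) after Ub-CHOP2 cleavage activates the enterokinase reporter on its substrate; USP2 core 10nM, Ub-CHOP2 and substrate 25nM each, 30min compound preincubation then 60min RT; data normalized to NEM, curves fitted.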
Eya2 inh: qHTS Assay for Inhibitors of the Phosphatase Activity of Eya2 | AID 488837, 2010 | 0.006% of 330,000 active | Potency, µM (highest dose often 76.9 µM), without a hit: at the top dose activity, negative = inhibition, hits mostly inhibitors | Protein phosphatase EYA2 (Homo sapiens), O00167 | recombinant Eya2, OMFP fluorescence dephosphorylation (OMFP is methylfluorescein phosphate); note: potency is the fitted concentration of half-maximal effect; % is set by controls: 0 for no effect and ±100 for the full control effect
Target sequence (O00167 whole entry, looked up): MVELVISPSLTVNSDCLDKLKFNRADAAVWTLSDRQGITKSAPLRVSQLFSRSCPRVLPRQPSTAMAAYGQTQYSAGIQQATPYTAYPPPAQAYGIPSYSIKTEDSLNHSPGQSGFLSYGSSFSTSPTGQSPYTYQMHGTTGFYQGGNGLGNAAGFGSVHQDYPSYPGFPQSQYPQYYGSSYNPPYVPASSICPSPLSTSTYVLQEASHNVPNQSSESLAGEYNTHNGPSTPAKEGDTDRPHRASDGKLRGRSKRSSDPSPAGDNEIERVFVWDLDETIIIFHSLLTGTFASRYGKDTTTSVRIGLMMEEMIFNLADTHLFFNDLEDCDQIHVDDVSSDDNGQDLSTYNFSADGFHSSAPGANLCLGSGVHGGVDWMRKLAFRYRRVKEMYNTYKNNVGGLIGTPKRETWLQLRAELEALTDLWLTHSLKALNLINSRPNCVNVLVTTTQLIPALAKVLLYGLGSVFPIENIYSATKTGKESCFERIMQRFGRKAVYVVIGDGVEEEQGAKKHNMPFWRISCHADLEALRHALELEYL
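Eya2 protein (added as 0.2 uM solution) was preincubated with compound for 10 min at ambient temperature in 50 mM HEPES pH 7.5, 50 mM NaCl, 5 uM MgCl2, 0.05% BSA, 1 mM DTT. OMFP (added at 50 uM) then reacted 10 min; fluorescence read at 485/525 nm.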
D1 antag: Antagonist of Human D 1 Dopamine Receptor: qHTS. D(1A) dopamine receptor (Homo sapiens), P21728. HEK293 TREx D1 cells, calcium flux, dopamine EC80; active compounds read low. activity change, negative = inhibition, % at 10 µM. 3.2% of 360,000 active. AID 504652, 2011; in the data active = activity change below about -30%; note: % is set by controls: 0 for no effect and ±100 for the full control effect
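Inducible Hek293 Trex D1 cells (tetracycline, overnight, 30 C). Calcium dye 30–90 min RT. Antagonist mode: EC80 dopamine added after 180 s compound read.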
GALK inh: qHTS Assay for Inhibitors of Human Galactokinase (GALK); P51570; Purified GALK, Kinase-Glo residual ATP luminescence; Potency, µM (doses to about 57.5 µM), for the others: top-dose activity change, negative = inhibition, actives largely listed as inhibitors; 0.007% of 270,000 active; note: potency is the fitted concentration of half-maximal effect; % is set by controls: 0 for no effect and ±100 for the full control effect
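Luminescence from leftover ATP (Ultra-Glo luciferase/luciferin) served as read-out after a 1 h room-temperature reaction of 5 nM GALK with 35 uM ATP and 100 uM galactose.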
D1 PAM: Potentiators of Human D1 Dopamine Receptor: qHTS; D(1A) dopamine receptor (Homo sapiens), P21728; HEK293 TREx D1 cells, calcium flux, dopamine EC20 potentiation; potentiation, % at 10 µM; 0.036% of 360,000 active; AID 504651, 2011; in the data active = potentiation above about 30%; note: 0% is about no effect
Numbers without * were called inactive; ? = inconclusive; . = no result shown; [ ] = remark or other dose. Unless noted, calls come from the whole dose curve; as a rule, active = well fitted inhibition curve with a large enough effect; inconclusive = small, poorly fitted or top-dose-only effect, or effect the other way; inactive = flat fitted curve, though single readings scatter.

SMILES	D1 ag	USP2a inh	Eya2 inh	D1 antag	GALK inh	D1 PAM
CCN(CC)C(=O)CSc1nc(C)cc(C)c1C#N	1.1	1.1%	-4.6%	10.8	-3.6%	2.8
O=C(NCCNc1ccc([N+](=O)[O-])cc1C(F)(F)F)c1ccccc1	6.0	-1.2%	-5.5%	-31.2*	-1.0%	-18.4
CC(=O)c1cn(C)c(=O)[nH]c1=O	-0.2	4.1%	4.5%	-11.7	-0.9%	-2.5
CC(C)C(NC(=O)c1ccc(F)cc1)C(=O)N1CCC1 (configuration not stated)	0.0	1.1%	7.8%	-37.3*	.	-6.7
CN1CCC(N(C)C(=S)Nc2ccc(SC(F)F)cc2)CC1	12.0	-1.7%	7.1%	-33.6*	-0.3%	-2.4
COc1ccc(NC(=O)c2c(-c3ccccc3)c(-c3ccccc3)nn(C)c2=O)c(OC)c1	3.0	.	.	9.7	.	2.8
CC(C)C(=O)N1c2nc(C(C)C)nn2C2(CCCCC2)[C@@H]2CCCC[C@@H]21	1.7	.	.	25.1	.	1.9
CCOC(=O)C1(Cc2ccccc2)CCN(Cc2csc(C(C)=O)c2)CC1	0.1	0.0%	1.9%	-34.2*	0.7%	-8.7
CCN(CC)CCN(C(=O)c1ccc2ncsc2c1)c1nc2cc3c(cc2s1)OCO3	1.1	4.3%	-0.2%	-45.7*	2.4%	-3.2
CCOc1ccc(NC(=O)c2ccc(NC(=O)c3ccc(CN4CCOCC4)cc3)cc2)cc1	3.4	12.5%	8.5%	-33.7*	-4.0%	-3.5
Cc1ccc(C(=O)NCC(=O)OCc2cc(=O)n3nc(C4CCCCC4)sc3n2)cc1	0.1	.	.	-45.5*	.	-3.7
Cc1cc(-c2ccc(S(=O)(=O)Nc3cccc(Cl)c3C)cc2)on1	12.9	.	.	-17.6	.	-2.8
COc1ccc(/C=C/C(=O)c2ccccc2)cc1COc1ccc(F)cc1	16.7	2.7%	-19.8%	-32.5*	.	-6.4
COc1ccccc1CNC(=O)c1cnc2sccn2c1=O	2.8	-0.1%	-6.5%	-39.6*	3.7%	-11.6
COC(=O)C(N)Cc1ccc(Cl)cc1 (configuration not stated)	0.0	0.9%	1.0%	12.0	.	-0.5
O=C(O)c1ccc(NC(=O)c2ccc(Br)c(S(=O)(=O)N3CCCC3)c2)cc1	-0.7	.	.	-4.0	.	1.4
Cc1ccc2c(c1)C1CN(C)CCC1N2C(=O)Nc1ccc(Cl)cc1 (configuration not stated)	36.4*	2.0%	-4.6%	-72.9*	5.8%	-12.1
CCOCCCn1c(=N)c(C(=O)NCc2cccnc2)cc2c(=O)n3cc(C)ccc3nc21	34.0*	.	.	-4.1	.	-1.4
c1cncc(CNc2ncnc3sc4c(c23)CCC4)c1	3.6	-5.6%	-5.5%	-43.4*	0.4%	-1.1
O=C(NC1CCCCCC1)c1cc2n(n1)C(C(F)(F)F)CC(c1ccco1)N2 (configuration not stated)	4.8	4.9%	0.2%[15.4 µM]	14.2	2.5%	-2.7
O=C1CCCc2ccccc2N1Cc1ccccc1Cl	3.2	-0.2%	-15.2%	-34.5*	1.1%	-2.5
CCc1ccc(NC(=O)CCc2nnc3n(C)c(=O)c4sccc4n23)cc1	0.4	.	.	-13.9	.	1.9
Cc1ccc2nc(NC(=O)[C@H](C)N3C(=O)C4CC=CCC4C3=O)sc2c1 (some centres not stated)	3.8	0.2%	7.3%	-0.7	0.1%	4.8
Cc1ccc(S(=O)(=O)NC(=O)NCCCN2CCOCC2)cc1	2.5	-0.3%	-3.9%	-56.4*	0.2%	-9.9
Cc1ccccc1NS(=O)(=O)c1cc2c(cc1C)NC(=O)CO2	7.6	1.3%	14.0%	-16.8	.	8.0
SMILES	D1 ag	USP2a inh	Eya2 inh	D1 antag	GALK inh	D1 PAM
CCCOc1cccc(C2c3c(oc4ccc(F)cc4c3=O)C(=O)N2CCCN2CCOCC2)c1 (configuration not stated)	2.0	.	.	-2.1	.	-3.1
CCOCCCn1c(SCC(=O)Nc2ccccc2OC)nc2ccccc2c1=O	3.5	1.3%	-11.9%	-14.0	4.4%	-4.3
CC(=O)c1ccc(OCc2cc(C(=O)N3CCCCC3c3cccnc3)no2)cc1 (configuration not stated)	19.7	2.4%	-2.8%	-33.4*	4.2%	-6.4
Cc1ccc(S(=O)(=O)Nc2ccccc2C(=O)Nc2nc(-c3ccc(F)cc3)cs2)cc1	26.5	?	-1.8%	-64.8*	-12.5%	-8.1
COc1ccc2oc(=O)c(C(=O)NCCc3c(C)[nH]c4ccc(F)cc34)cc2c1	-0.8	.	.	-4.3	.	-1.9
CN1CCN(C(=O)c2ccc3c(c2)N(C)C(=O)/C(=C/c2cccc(Cl)c2)S3)CC1	21.6	1.6%	4.4%	-37.5*	-1.0%	-7.4
Cc1noc(C)c1COC(=O)c1cc(F)c(F)cc1Cl	0.9	1.1%	7.8%	-20.1	5.7%	-4.5
Cc1cc(C)c2c(c1)c(C)cc1nnc(SCc3ccccc3C#N)n12	-2.5	.	.	5.0	.	1.1
